Assay outcomes as filed in PubChem BioAssay.
VLA-4 inh: inhibition in a human VLA-4 binding assay; VLA-4 expressing cells, ligand binding flow cytometry; inhibition, % (about 7 µM as worked out from the volumes in the protocol); AID 2557; 330,000 compounds, 0.2% hits; P13612; in the data active means inhibition above about 50%
p-CIP stab down: p/CIP protein destabilization; Q05BA5; F442A p/CIP-EGFP cells, EGFP fluorescence, 16 h; decrease of EGFP signal, % at 10 µM; 290,000 compounds, 0.01% hits; AID 1984;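 active means EGFP signal decrease of at least 30% at 10 µM or well 3 SD below plate mean, unless failing retest; inactive means the rest, including hits failing retest or dose response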
JMJD2C inh: inhibitors of human GASC-1 (JMJD2C) demethylase | Q9H3R0 | GST-JMJD2C(1-420) H3K9me3 demethylation, DELFIA europium | inhibition, % at 2.35 µM | 330,000 compounds, 0.069% hits | AID 2099;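 active means more than half of a compound's replicate wells show inhibition beyond 50%, single wells judged on their own value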;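 further: signal counts dimethyl H3K9 product captured on neutravidin plate; 0% = median of DMSO wells and 100% = 0.3 times that DMSO median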
Target sequence (Q9H3R0 1-420 limits assumed): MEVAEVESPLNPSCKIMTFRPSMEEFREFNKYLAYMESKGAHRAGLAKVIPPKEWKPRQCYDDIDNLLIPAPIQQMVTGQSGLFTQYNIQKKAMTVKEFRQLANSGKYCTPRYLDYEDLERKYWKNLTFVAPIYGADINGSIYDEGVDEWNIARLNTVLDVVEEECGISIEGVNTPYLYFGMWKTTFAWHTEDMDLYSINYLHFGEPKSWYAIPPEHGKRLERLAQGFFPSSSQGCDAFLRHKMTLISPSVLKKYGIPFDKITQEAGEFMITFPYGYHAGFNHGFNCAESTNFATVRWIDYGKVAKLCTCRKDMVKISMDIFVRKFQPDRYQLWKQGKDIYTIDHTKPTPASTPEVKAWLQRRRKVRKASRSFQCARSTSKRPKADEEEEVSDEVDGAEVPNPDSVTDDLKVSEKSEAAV
GPR7 antag: antagonists of human GPR7 (neuropeptides B/W receptor 1); GPR7-expressing cells, fluorescence antagonist assay; inhibition, % at 4.4 µM; 290,000 compounds, 1.1% hits; in the data active means inhibition above about 16%, passing the limit was not always enough;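 further: cells stimulated with the agonist NPW; 0% = agonist with vehicle and 100% = vehicle without agonist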
GPR7 antag conf: confirmation of human GPR7 antagonists | inhibition, % at 4.4 µM | shares compounds with GPR7 antag | GPR7-expressing cells, calcium fluorescence antagonist mode | 2,400 compounds, 52% hits; in the data active means inhibition above about 24%;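 further: stimulated with the GPR7 agonist NPW; 0% = agonist plus vehicle and 100% = vehicle alone without agonist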
MCHR1 antagonist: antagonizes human MCHR1, a GPR7 antagonist counter-screen | MCHR1-expressing cells, fluorescence antagonist assay | inhibition, % at 4.4 µM | shares compounds with GPR7 antag | 2,400 compounds, 62% hits; in the data active means inhibition above about 22%;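 further: 0% = vehicle with agonist and 100% = vehicle without agonist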
Numbers without * were called inactive; i = inactive; . = no result shown. This is a sample that favours compounds with a hit; in the whole collection about 1.2% have one here.

SMILES	VLA-4 inh	p-CIP stab down	JMJD2C inh	GPR7 antag	GPR7 antag conf	MCHR1 antagonist
c1ccc(CN(CC2=NCCN2)c2ccccc2)cc1	38.2	-1.8	-16.0	-6.2	.	.
Fc1ccc(CNC(=S)Nc2cccc(C(F)(F)F)c2)cc1	-14.5	10.4	-1.2	1.7	.	.
CCCC(C)C1C(C#N)=C(N)Oc2cc(C)oc(=O)c21 (stereo not drawn)	.	.	.	1.4	.	.
COCCn1c(SCC(=O)N2CC(=O)Nc3ccccc32)nc2ccccc21	31.5	-5.5	1.3	-5.1	.	.
COc1ccc(C(CNC(=O)c2ccc(S(=O)(=O)Nc3ccc(F)cc3)cc2)N(C)C)cc1 (stereo not drawn)	0.8	-2.8	-5.4	54.3*	50.8*	49.0*
CCOC(=O)C1(CCc2ccccc2)CCN(Cc2ccc(O)cc2)CC1	8.3	3.0	-6.8	6.7	.	.
CC1CCN(c2nc(CN3CCCCC3)nc3scc(-c4ccccc4)c23)CC1	24.5	-12.6	-3.5	22.8*	32.4*	31.6*
O=C(CSc1nnc(CNc2ccc(Cl)cc2)n1Cc1ccccc1)NCc1ccco1	1.0	-0.1	5.0	25.3*	26.0*	37.2*
Cc1ccc(C(=O)CCC(=O)Nc2ccc(Cl)c(S(=O)(=O)Nc3cccc(Cl)c3)c2)cc1	28.9	-5.2	16.8	5.1	.	.
CC1Cc2ccccc2N1C(=O)CCS(=O)(=O)c1ccc2c(c1)NC(=O)CS2 (stereo not drawn)	-71.2	-9.4	3.4	-18.8	.	.
Cc1ccc(NS(=O)(=O)c2ccc(C(=O)N3CCCCCC3)cc2)cc1	-6.7	.	-5.2	.	.	.
O=C(CN(C(=O)CCC(=O)Nc1nccs1)c1cccc(C(F)(F)F)c1)NCC1CCCO1 (stereo not drawn)	-21.2	-2.7	9.5	-4.4	.	.
CC(=O)c1cccc(NC(=O)c2cccc(NC(=O)c3ccco3)c2)c1	-6.8	-0.2	-0.1	9.1	.	.
OC1(c2ccc(OC(F)F)cc2)CSC(=Nc2cccnc2)N1C1CC1 (stereo not drawn)	13.0	-12.3	4.3	52.0*	29.7*	65.0*
COc1ccc(CN2CCNC(=O)C2CC(=O)N(C)C2CCOCC2)c(F)c1 (stereo not drawn)	13.1	15.4	0.1	-13.8	.	.
CC1C(=O)Nc2ccc(S(=O)(=O)N3CCCCCC3)cc21 (stereo not drawn)	-0.5	.	-10.2	.	.	.
C/C(=N\NC(=O)C1=NNC(=O)C1C)c1cccs1 (stereo not drawn)	-0.1	-7.3	5.4	-1.8	.	.
C=C(C)CSc1nnc(-c2cccc(S(=O)(=O)N(C)C)c2)n1-c1cc(OC)ccc1OC	-2.9	5.0	-16.4	31.5*	34.6*	9.1
Cc1cccc2cc3c(nc12)SC(=NCC1CCCO1)N(Cc1ccco1)C3 (stereo not drawn)	-5.6	-3.6	5.3	22.5*	12.8	60.2*
CN(C)CCNc1nc2sc3c(c2c(=O)n1Cc1ccccc1)CCCCC3	.	8.7	5.7	40.2*	35.4*	58.0*
COc1ccc(C(CCNCc2ccc(OC)c(OC)c2)c2ccc(F)cc2)cc1 (stereo not drawn)	10.3	-2.4	3.6	30.9*	51.8*	79.9*
Cc1nnsc1NC(=O)OCc1ccc(C(C)(C)C)cc1	0.1	-17.1	2.3	22.2*	36.1*	51.0*
Cc1ccc2[nH]c(=O)c(-c3noc(-c4ccncc4)n3)cc2c1	.	.	.	-1.4	.	.
Cc1ccc(NC(=O)COc2ccccc2CNC(C)(C)CC(C)(C)C)cc1	4.1	-5.9	-12.7	24.7*	35.5*	46.3*
O=C(O)CCn1c(=O)[nH]c(=O)n(CCC(=O)O)c1=O	-2.1	-14.7	1.7	24.2*	-2.5	-6.8
SMILES	VLA-4 inh	p-CIP stab down	JMJD2C inh	GPR7 antag	GPR7 antag conf	MCHR1 antagonist
COc1ccc([C@@H]2CC=C(C(=O)O)[C@H](c3ccc(C)cc3)N2S(=O)(=O)c2ccc(C)cc2)cc1OC	-20.8	.	13.0	.	.	.
Oc1cccc(CN2CCCCC2)c1	-6.2	-15.9	-0.4	2.0	.	.
CCCN(CC(=O)Nc1ccccc1C)C(=O)/C=C/c1ccc(S(=O)(=O)N2CCCCCC2)cc1	14.2	.	14.3	.	.	.
Cc1cc(=O)oc2cc(OC(=O)c3ccco3)ccc12	.	-12.4	40.4	-7.4	.	.
COc1ccc(C(CNC(=O)c2ccc(NS(=O)(=O)c3ccc4c(c3)OCCO4)cc2)N(C)C)cc1 (stereo not drawn)	-0.3	.	-8.9	.	.	.
NC(=S)N/N=C/c1c(O)ccc2ccccc12	10.9	-2.3	-0.1	23.3*	1.0	-0.6
c1ccc(CCSc2nccn2-c2ccccc2)cc1	3.1	-19.0	3.2	1.6	.	.
COc1ccccc1CNC(=O)COC(=O)c1ccc(-n2cnnn2)cc1	3.9	.	0.3	.	.	.
COc1ccc(OC(=O)c2cc3cc(Cl)ccc3oc2=O)cc1	4.5	2.8	6.2	45.9*	-8.8	-2.2
O=[N+]([O-])c1c(N2CCN(CCO)CC2)nc2ccccn12	13.3	0.5	4.8	-0.5	.	.
COc1ccc(OC)c(NC(=O)CSc2nc(=O)n(Cc3ccccn3)c3c2CCC3)c1	11.6	.	14.1	.	.	.
C=CCOC(=O)C1=C[C@H](c2ccc3c(c2)OCO3)C[C@H](OCCCCO)O1	-4.6	.	12.2	.	.	.
O=C(c1ccccc1Cl)N1CCNCC1	-12.0	-2.4	1.6	-4.6	.	.
COc1ccc(NC(=O)COC(=O)CCc2ccccc2)c(OC)c1	15.8	-5.2	-2.4	4.9	.	.
CN1CCN(c2ccccc2NC(=O)COc2ccccc2)CC1	-3.1	1.8	2.5	21.6*	15.4	11.8
O=S(=O)(c1cccc(F)c1)N1CCN(c2nc(-c3cccnc3)nc3ccccc23)CC1	-23.9	.	16.2	.	.	.
O=C(C[C@@H]1C/C=C\CC[C@H](Cc2ccc(F)cc2)C(=O)OC[C@@H](Cc2ccccc2)NC1=O)NCCO	29.5	.	2.3	.	.	.
Cc1ccccc1CN1CCc2c(OCC(=O)N3CCCc4ccccc43)cccc2C1=O	4.4	-7.1	15.8	22.2*	30.6*	60.5*
O=C1CCC(C(=O)OCc2cc(=O)oc3ccc4ccccc4c23)=NN1	-0.6	4.2	27.2	-12.5	.	.
Cc1ccc(S(=O)(=O)NCc2ccc(C(=O)N3CCN(c4ccc([N+](=O)[O-])cc4)CC3)cc2)cc1	-6.4	-11.4	-0.9	41.0*	26.3*	67.3*
CCOc1ccccc1CN1CCC(CO)(CCOc2ccccc2)CC1	3.1	14.8	-11.3	27.1*	5.7	4.0
CC(OC(=O)CC1CCCC1)C(=O)Nc1ccc(S(N)(=O)=O)cc1 (stereo not drawn)	35.7	.	-0.7	.	.	.
O=C(Nc1ccc(OC(F)(F)F)cc1)Nc1cccnc1	6.5	-11.3	-7.8	21.8*	3.6	29.8*
NS(=O)(=O)c1ccc(CNC(=S)Nc2ccc(Cl)c(Cl)c2)cc1	5.9	-6.1	4.8	33.2*	41.2*	40.1*
O=C(COC(=O)[C@H](Cc1ccccc1)NC(=O)c1cccs1)Nc1c(Cl)cccc1Cl	28.0	-7.6	57.6	23.2*	19.9	31.6*
CCCN(CC(=O)Nc1ccccc1C)C(=O)c1cccc(S(=O)(=O)N2CCc3ccccc3C2)c1	4.0	0.8	-2.8	30.5*	27.9*	55.0*
